This is an account of results in the supplement of paper PMC11732987, “Enantioselective OTUD7B fragment discovery through chemoproteomics screening and high-throughput optimisation” (Communications Chemistry, 2025).

Structures are written as SMILES. Unmarked numbers belong to inactive results.

The assay concerns the target T1, USP22 (UniProt Q9UPT9).
T1 sequence (whole entry): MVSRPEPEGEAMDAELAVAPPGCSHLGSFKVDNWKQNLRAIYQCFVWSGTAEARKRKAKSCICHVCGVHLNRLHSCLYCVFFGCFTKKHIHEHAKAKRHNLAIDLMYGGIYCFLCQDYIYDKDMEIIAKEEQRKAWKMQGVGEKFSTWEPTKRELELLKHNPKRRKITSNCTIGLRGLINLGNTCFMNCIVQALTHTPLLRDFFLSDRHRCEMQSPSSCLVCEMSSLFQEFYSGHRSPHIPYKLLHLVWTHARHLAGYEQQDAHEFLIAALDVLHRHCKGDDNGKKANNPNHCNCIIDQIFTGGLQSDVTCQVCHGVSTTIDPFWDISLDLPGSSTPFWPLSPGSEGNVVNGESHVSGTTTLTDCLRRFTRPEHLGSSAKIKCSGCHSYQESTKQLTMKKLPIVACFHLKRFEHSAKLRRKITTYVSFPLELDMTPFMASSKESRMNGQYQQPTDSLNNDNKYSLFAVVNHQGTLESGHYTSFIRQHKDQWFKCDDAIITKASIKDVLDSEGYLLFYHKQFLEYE
Nature of the assay: log2 ratio of Biotin-Ahx-Ub-VS probe labelling (fragment/DMSO); higher = less target engagement (more negative = stronger competition), active = hit call of the paper (q ≤ 0.05, log2 ratio ≤ -1). The following applies: compound concentration: 200 uM; treatment time: 3 h. As to the method: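 Competitive ABPP in HEK293T cell lysate. Lysates were treated with each chloroacetamide fragment at 200 µM for 3 h, then with Biotin-Ahx-Ub-VS (0.5 µM, 1 h), NeutrAvidin-enriched and analysed by diaPASEF LC-MS/MS. Protein LFQ was median-normalised; average log2 ratio is fragment/DMSO from an unpaired t-test (n=3 treated, n=44 DMSO). Hits: q ≤ 0.05, log2 ratio ≤ -1, unique peptides ≥ 2.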
With `O=C(CCl)N1CCC(OCc2ccccc2F)CC1`, the “log2 ratio of Biotin-Ahx-Ub-VS probe labelling” value (shortened to “log2 ratio”) is -0.181.

`CS(=O)(=O)N1CCCN(C(=O)CCl)CC1`: the “log2 ratio” value was 0.0754.

For `Cc1cccnc1NC(=O)C1CCN(C(=O)CCl)CC1.Cl`, the “log2 ratio” value is 0.169.

Consider `COc1cccc(CN(C)C(=O)CCl)c1`, for which the “log2 ratio” value is -0.426.

`Cl.O=C(CCl)N1CCC(Cc2nccs2)C1` (stereo not given): the “log2 ratio” value is 0.0323.

With `Cl.O=C(CCl)N1CCN(Cc2ccccc2)CC1`, the “log2 ratio” value was -0.403.

With `O=C(CCl)N1CCc2sccc2C1`, the “log2 ratio” value is -0.23.

Consider `O=C(CCl)N1CCC(S(=O)(=O)c2ccc(F)cc2)CC1`, for which the “log2 ratio” value is 0.191.

On to `C[C@@H](NC(=O)CCl)c1cccc(C#N)c1`, for which the “log2 ratio” value is 0.031.

With `O=C(CCl)NCc1ccc(N2CCOCC2)c(F)c1`, the “log2 ratio” value was -0.359.

Regarding `O=C(CCl)N1CCOCCC1c1ccccc1` (stereo not given), the “log2 ratio” value was 0.147.

`O=C(O)C1Cc2ccccc2CN1C(=O)CCl` (stereo not given): the “log2 ratio” value was 0.112.

`COc1ccc(Cl)cc1NC(=O)CCl`: the “log2 ratio” value was -0.388.

`Cl.O=C(CCl)NCc1ccnc(Oc2ccccc2F)c1`: the “log2 ratio” value is -0.353.

As for `Cl.Cn1nccc1C(NC(=O)CCl)c1ccccc1` (stereo not given), the “log2 ratio” value is -0.153.

`Cc1cc(CC(C)NC(=O)CCl)n[nH]1` (stereo not given): the “log2 ratio” value was 0.128.

In the case of `Cc1ccc2nnc(CNC(=O)CCl)n2c1`, the “log2 ratio” value is -0.259.

For the compound `Cc1cccc(NC(=O)[C@@H]2CCCN2C(=O)CCl)n1`, the “log2 ratio” value is -0.038.

Consider `O=C(CCl)N1CCN(c2nc3ccccc3o2)CC1`, for which the “log2 ratio” value is 0.146.

With `O=C(CCl)N(Cc1ccsc1)C1CC1`, the “log2 ratio” value was 0.255.

For the compound `O=C(CCl)Nc1cccc2ncccc12`, the “log2 ratio” value was 0.19.

As for `C/C(=C\CNC(=O)CCl)c1cnn(C)c1.Cl`, the “log2 ratio” value is 0.026.

For `O=C(CCl)N1CCCC2CCCCC21` (stereo not given), the “log2 ratio” value was -0.0228.

Take `O=C(CCl)NC1CCS(=O)(=O)c2ccccc21` (stereo not given): the “log2 ratio” value is -0.0769.

As for `Cl.Cn1c(CNC(=O)CCl)nc2cccnc21`, the “log2 ratio” value is -0.175.

On to `Cl.O=C(CCl)N1CCC(n2nc3ccccc3n2)CC1`, for which the “log2 ratio” value was -0.472.

For the compound `COc1ccc(C2CCCN2C(=O)CCl)c(OC)c1` (stereo not given), the “log2 ratio” value is -0.361.

In the case of `Cc1ccc(CN(CCO)C(=O)CCl)cc1`, the “log2 ratio” value is -0.0829.

As to `O=C(CCl)N1CCC2(CCC(O)CC2)CC1`, the “log2 ratio” value was -0.145.

`O=C(CCl)N1CCCCCC1c1ncon1` (stereo not given): the “log2 ratio” value is -0.0397.

Turning to `CC1CN(c2ccc(NC(=O)CCl)cc2)CC(C)O1` (stereo not given), the “log2 ratio” value was -0.32.

For the compound `O=C(CCl)Nc1ccc2c(c1)OC(F)(F)O2`, the “log2 ratio” value was -0.358.

As for `CN(CCc1ncc(Br)cn1)C(=O)CCl.Cl`, the “log2 ratio” value is -0.0976.

Turning to `O=C(CCl)NC1(c2ccc3c(c2)OCCO3)CCCC1`, the “log2 ratio” value was 0.0133.

Turning to `O=C(CCl)NCCC1COCCO1` (stereo not given), the “log2 ratio” value was 0.193.

As to `Cc1ccccc1C1(CNC(=O)CCl)CCOCC1`, the “log2 ratio” value was -0.0958.

With `CCN(C(=O)CCl)C1CCCCC1`, the “log2 ratio” value is 0.0286.

In the case of `Cc1nc(CN2CCCN(C(=O)CCl)CC2)no1.Cl`, the “log2 ratio” value is 0.125.

For `O=C(CCl)Nc1nnc(CC(F)(F)F)o1`, the “log2 ratio” value is -0.0202.

Turning to `CC(NC(=O)CCl)c1cccc(Cl)c1` (stereo not given), the “log2 ratio” value was -0.146.
